Among all 1,200 compounds or so, about 290 (24%) were called active. About 9% were inconclusive and are not listed. Not all results are given here. Potency and affinity values are given separately. A number with no mark means an inactive call. No rule for the calls is given here.
Test: LCL viability reduction – cell-based, plate reader, cherry-picks, set 2, cytotoxicity control, dose response (AID 504882);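 also: 0% = neutral control wells and -100% = positive control wells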
Conditions: EBV lymphoblastoid cells (LCL) viability; series mostly up to 19.5 µM; activity change, negative = cytotoxicity: at the top concentration

Row | Structure (SMILES) | activity change, negative = cytotoxicity [%]
1 | CC(=O)Nc1cccc(-c2cnc(N)c(C(=O)c3cccnc3)n2)c1 | -6.3
2 | O=C(O)c1cc(=O)c2c(OCC(O)COc3cccc4oc(C(=O)O)cc(=O)c34)cccc2o1 | 6.91
3 | Cn1cc(SCC(=O)NCC2CCCO2)c2ccccc21 (stereo not given) | 11.3
4 | Cc1ccc(-n2c(C)c([N+](=O)[O-])c3ccc(O)c(CN(C)C)c32)cc1 | 5.29
5 | NC1=NC(=O)NC1(c1ccccc1)c1ccccc1 | 6.16
6 | Cn1nc(-c2ccc(N3CCOCC3)c(NS(=O)(=O)c3ccccc3)c2)c2ccccc2c1=O | -1.63
7 | COc1ccccc1N1CCN(C(=O)CCC(=O)N2CCN(c3ccc(F)cc3)CC2)CC1 | 6.56
8 | COc1ccc(/C=C/C(=O)OCC(=O)NCc2ccco2)cc1OC | -5.65
9 | COc1ccc2cc(-c3cc(C(=O)OCC(=O)NC4CCS(=O)(=O)C4)c4ccccc4n3)ccc2c1 (stereo not given) | 13.2
10 | CCOc1ccc(C(=O)NC(=S)N(Cc2ccccc2)Cc2ccccc2)cc1 | -15.1
11 | O=C(CCCOc1ccccc1)N1CCN(c2ccccc2)CC1 | 8.48
12 | CCn1c(CCNC(=O)c2ccc(OC)cc2)nnc1SCc1ccc(Cl)cc1Cl | 10.2
13 | CC1S/C(=C(\C#N)C(=O)NCc2ccco2)N(Cc2ccco2)C1=O (stereo not given) | -2.32
14 | Cc1onc(-c2c(Cl)cccc2Cl)c1C(=O)N[C@@H]1C(=O)N2[C@@H]1SC(C)(C)[C@@H]2C(=O)O | 11.7
15 | Cc1cc(C)nc(SCC(=O)OCN2C(=O)c3ccccc3C2=O)n1 | 9.98
16 | Nc1ccccc1SC1CC(=O)N(c2ccccc2Cl)C1=O (stereo not given) | 14.3
17 | Cc1ccccc1C(=O)N1CCN(c2ccc(NC(=O)c3ccco3)cc2Cl)CC1 | -22.9
18 | CCOc1ccccc1NC(=O)Cn1c(=O)sc2ccccc21 | 13.3
19 | COc1ccc(C(Nc2ccccn2)c2oc(CO)cc(=O)c2O)cc1 (stereo not given) | 27
20 | CC(=O)c1ccc(NC(=O)c2noc3c2CCC3)cc1 | 3.06
21 | O=c1nc(N/N=C/C=C/c2ccccc2)cn[nH]1 | 2.42
22 | Cc1ccc(S(=O)(=O)NC(CC(C)C)C(=O)NCC(c2ccco2)N2CCCCC2)cc1 (stereo not given) | -0.485
23 | COc1ccc(S(=O)(=O)NC(CC(=O)NCc2ccco2)C(C)C)cc1 (stereo not given) | 15.7
24 | Cc1nnc(SCC(=O)N2CCC(c3noc4ccc(F)cc34)CC2)s1 | -6.4
25 | CCC(=O)NC(=S)Nc1ccccc1C(F)(F)F | 4.46
26 | COc1ccc(NC(=O)C[C@H]2C(=O)N(CCc3ccccc3)C[C@@H]2c2ccc(OC)cc2)cc1 | 12.5
27 | CC(C)c1cc(NC(=O)c2ccccc2)cc(C(C)C)c1O | 21.6

Row | Structure (SMILES) | activity change, negative = cytotoxicity [%]
28 | O=C1OCC2=C1C(c1ccc3c(c1)OCO3)c1cc3c(cc1O2)OCO3 (stereo not given) | -7.86
29 | CCCCCC(=O)NC(=S)Nc1ccc(Br)cc1C | 8.25
30 | Cc1cc(C(=O)CN2C(=O)c3ccccc3C2=O)c(C)n1Cc1cccs1 | 6.45
31 | COc1ccc(C(=O)N(CN2CCCC2=O)c2cc(C)on2)cc1OC | 21.1
32 | Cn1c(=O)[nH]c(=O)c2c1nc(CN1CCOCC1)n2CCCc1ccccc1 | 8.4
33 | Cc1c(NC(=O)c2cc(-c3cccs3)nc3ccccc23)c(=O)n(-c2ccccc2)n1C | 0.207
34 | CN(C1CCCCC1)S(=O)(=O)c1ccc(C(=O)N2CCN(c3nc4ccccc4s3)CC2)cc1 | 11.4
35 | O=C(CN1C(=O)CCOc2ccccc21)Nc1ccc(Cl)c(S(=O)(=O)N2CCOCC2)c1 | 8.03
36 | Cc1cccc(CNc2ncnc3ccc(-c4ccoc4)cc23)c1 | -1.98
37 | COc1cc(-c2nc(C(=O)NCC3CCCO3)cc3c2[nH]c2ccccc23)cc(OC)c1OC (stereo not given) | -7.34
38 | CC(C)CC1C(=O)N(Cc2cn(CC3CCCCC3)nn2)CCS(=O)(=O)N1Cc1ccc(-c2ccc(F)nc2)cc1 (stereo not given) | -28.7
39 | CCOC(=O)OC(C)OC(=O)[C@@H]1N2C(=O)[C@@H](NC(=O)[C@H](N)c3ccccc3)[C@H]2SC1(C)C (stereo not given in full) | 8.11
40 | CCCc1cc(=O)[nH]c(SCC(=O)NC2CCCCC2)n1 | 2.97
41 | Cc1ccc(C)c(N2CCN(S(=O)(=O)c3ccc4c(c3)CCN4C(=O)CCC(=O)O)CC2)c1 | 18.6
42 | Cc1ccnc(SCCn2c(N3CCN(c4ccccc4)CC3)nc3c2c(=O)[nH]c(=O)n3C)n1 | 15.2
43 | O=C(CCC(=O)NNC(=O)Nc1cccc(Cl)c1)NCc1ccccc1 | 6.9
44 | Cc1ccccc1C(=O)NC(=S)Nc1ccc(N2CCN(C(=O)c3ccccc3)CC2)cc1 | -22.1
45 | COCCNC(=O)NC12CC3(C)CC(C)(CC(C)(C3)C1)C2 | 9.27
46 | COCCn1c(SCc2ccc(C(=O)OC)o2)nnc1-c1c[nH]c2ccccc12 | 1.07
47 | CCOc1ccc(OCc2cccc(C(=O)N3CCCC3)c2)cc1 | 6.21
48 | COc1ccc(C(=O)Nc2cccc(C(=O)N/N=C/c3ccc(OC)cc3OC)c2)cc1 | 15.4
49 | O=S(=O)(N/N=C/c1ccccc1F)c1ccccc1 | 21.6
50 | CSc1nc2cc3c(cc2n1C(=O)c1ccc(C)cc1)OCCO3 | 5.75
51 | Nc1cc2ccncc2c2ccccc12 | -7.83
52 | CC(C)NCC(O)COc1cccc2ccccc12 (stereo not given) | 8.08
53 | COc1ccc(-n2c(C)c([N+](=O)[O-])c3ccc(O)c(CN(C)C)c32)cc1 | -9.18
54 | Cc1ccc(C(=O)NCC(=O)N(C)Cc2cccc(F)c2)s1 | 12.6

Row | Structure (SMILES) | activity change, negative = cytotoxicity [%]
55 | COc1ccc(-n2c(C)c(C(C)=O)c3cc(O)ccc32)cc1 | -1.05
56 | CC(CNC1CCCCC1)OC(=O)c1ccccc1 (stereo not given) | 28.1
57 | CC(C)c1ccc(OCc2cccc(C(=O)N/N=C/c3cccnc3)c2)cc1 | 12.6
58 | CC(C)(C)c1ccc(-c2noc(CCC(N)=O)n2)cc1 | 4.2
59 | COCCn1c(SCC(=O)NCc2ccco2)nnc1-c1c[nH]c2ccccc12 | 5.19
60 | CCOC(=O)C1=C(C)NC(C)=C(C(=O)OCC)C1C(=O)OCC(=O)N(C)C1CCS(=O)(=O)C1 (stereo not given) | 14.5
61 | COc1ccc(-c2csc3ncnc(NCCCO)c23)cc1 | 15.2
62 | COc1cc(C2NC(=O)NC(C)=C2C(=O)OC2CCCC(C)C2)cc(Br)c1O (stereo not given) | 18.2
63 | COc1cccc(CC(=O)NNC(=O)c2ccc3c(c2)OCO3)c1 | 0.245
64 | CCCN(CC)c1ncnc2[nH]ncc12 | 6.92
65 | Cc1cc(N2CCOCC2)c2c(N)c(Br)cc(C)c2n1 | -4.22
66 | CCOc1ccccc1C(=O)NC1CC2CCCC(C1)N2Cc1nnnn1Cc1ccco1 (stereo not given) | 5.74
67 | Nc1ncnc(N2CCc3ccccc32)c1[N+](=O)[O-] | -5.38
68 | CCn1c2ccccc2c2cc(NC(=O)c3ccccc3-c3ccccc3C(=O)O)ccc21 | 6.18
69 | CC(=O)Nc1ccc(C=NNc2nnc(NN=Cc3ccc(NC(C)=O)cc3)c3ccccc23)cc1 | 16.1
70 | CCn1c(NC(=O)c2ccc(C)cc2)c2ccccc2nc1=O | 21.3
71 | CCCN(CCC)c1ncnc2nc[nH]c12 | -1.12
72 | COc1ccc(CC(C)NCC(O)c2ccc(O)c(NC=O)c2)cc1 (stereo not given) | 20.6
73 | O=C(c1cccs1)N1CC=C(c2ccccc2)CC1 | 2.23
74 | CCN1C(=O)[C@@H]2[C@@H](c3ccc(-c4ccc(Cl)c(Cl)c4)cc3)N3CCC[C@@]3(C(=O)OC)[C@@H]2C1=O | -16.2
75 | CCOC(=O)N1CCN(C(=O)C2CCC(=O)N(Cc3ccccc3OC)C2)CC1 (stereo not given) | 4.55
76 | Cc1ccc(-c2cc(N)n3nc(-c4ccc(C)cc4)cc3n2)cc1 | -27.6
77 | O=[N+]([O-])c1ccc2ncnc(N3CCN(Cc4ccc5c(c4)OCO5)CC3)c2c1 | 6.02
78 | Fc1ccc2[nH]c3c(N4CCN(c5ccccc5)CC4)ncnc3c2c1 | -2.91
79 | CC(C)(C)OC(=O)N1Cc2ccccc2C[C@H]1C(=O)NCC(=O)Nc1ccc2c(c1)OCCO2 | 13
80 | O=C(C1CCCCC1)N1CCN(c2ncccn2)CC1 | 25.1
81 | COC(=O)c1ccccc1NC(=O)CC(=O)Nc1ccccc1C(=O)OC | 12.8

Row | Structure (SMILES) | activity change, negative = cytotoxicity [%]
82 | O=C(NCCCN1CCCCC1)c1ccc2c(c1)NC(=O)c1ccccc1S2 | 12.6
83 | CCOc1ccc(NC(=O)c2ccc(N3CC4CC(C3)c3cccc(=O)n3C4)c(NC(=O)c3cccnc3)c2)cc1 (stereo not given) | 12.3
84 | CSc1ccccc1OCc1cc(C(=O)N2CCC[C@H]2C(N)=O)no1 | 9.86
85 | COC(CNC(=O)c1ccc(N2CCC3(CC2)OCCO3)c([N+](=O)[O-])c1)OC | 20.8
86 | Cc1ccnc(NC(=O)c2ccc(C(=O)c3ccccc3)cc2)c1 | -27.3
87 | COc1ccc(C(=O)Nc2cc(C)c(NC(=O)c3ccccc3OC)cn2)cc1 | -2.15
88 | COc1ccccc1-c1ccccc1C1=CC(=O)CC(C)(C)C1=O | 5.69
89 | COc1ccc(C2=NN(C(=O)CSC3=NN4CCCC(=O)N=C4S3)C(c3cccc(OC)c3OC)C2)cc1 (stereo not given) | 17.7
90 | O=C(O)c1ccc(N/N=C/c2cc3cc4c(cc3nc2Cl)OCCO4)cc1 | 19.1
91 | Clc1ccc(-c2ccnc(Oc3ccc4ccccc4c3)n2)cc1 | -2.65
92 | CCOC(=O)[C@H]1[C@H]2COc3ccc(OC)cc3[C@@H]2N2C(=O)CN(C)C(=O)[C@@]12C | 24.8
93 | CN(C)CCCC1(c2ccc(F)cc2)OCc2cc(C#N)ccc21 (stereo not given) | 15.9
94 | CC1(C)Cc2nc3sc4c(SCC(=O)O)ncnc4c3cc2CO1 | 2.81
95 | COc1ccc(C=C2OC(=O)C(C(C)=O)=C2O)cc1 | 6.33
96 | COc1ccc(-c2oc3ncnc(NCCN4CCOCC4)c3c2-c2ccc(OC)cc2)cc1 | 37.9
97 | CCN(CC(=O)Nc1ccc(NC(C)=O)cc1)C(=O)c1cccnc1Sc1ccc(C)c(C)c1 | 7.08
98 | COc1ccc(N2Cc3cccc(C(=O)NC(C)CCc4ccco4)c3C2=O)cc1 (stereo not given) | 6.66
99 | COc1ccc(-c2cc(C(=O)N3CCCC3)no2)cc1 | -2.42
100 | CC(Sc1nc(-c2ccc(F)cc2)cs1)C(=O)N1c2ccccc2CC1C (stereo not given) | -15.2
101 | Cc1ccc(CN2C(=O)CCC2C(=O)NCCCN2CCC(C)CC2)cc1 (stereo not given) | 22.1
102 | Cc1cnc(NC(=O)c2ccc(OCC3CCCO3)cc2)s1 (stereo not given) | 1.24
103 | CCN(CC)S(=O)(=O)c1cccc(-n2c(O)c(C=Nc3ccccc3C(=O)O)c3ccccc3c2=O)c1 | 9.06
104 | CCN(CC)S(=O)(=O)c1ccc(N=NC2=C(O)CCCC2=O)cc1 | 3.45
105 | O=C(O)c1ccc(N/N=C/c2ccc3ncccc3c2)cc1 | 13.5

Source: PubChem BioAssay AID504882 (Broad Institute, 2011)
